Experimental data taken from PubChem BioAssay (Tox21).
Results filed as inconclusive are left out. The source made the active and inactive calls. Unless noted, the call rests on the fitted dose curve; in most records, active means well fitted curve in the direction sought with a large enough effect in the repeat runs; inconclusive means weak or mixed curves; inactive means no such curve, though single readings can be large; an effect the other way counts as inactive or inconclusive.

Key:
[1] = qHTS assay to identify small molecule antagonists of the vitamin D receptor (VDR) signaling pathway - cell viability counter screen (AID 743225); further: nearly all actives have a fitted effect of over 50% in size
Summary of the method: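 In this counter screen, VDR-bla HEK 293T cells receive test compound plus 3 nM final calcitriol for 16 h at 37C. Room-temperature steps of 2 h with the beta-lactamase substrate, then 30 min with CellTiter-Glo, precede the luminescence read.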

[2] = qHTS assay to identify small molecule agonists of the NFkB signaling pathway (AID 1159509; active means well fitted curve in the direction sought with a large enough effect in the signal ratio in the repeat runs, not every such curve was filed as active; the % refers to the signal ratio; further: series mostly up to about 61 µM)
Summary of the method: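 Beta-lactamase reporter assay run in quantitative high-throughput format on an NF-kB-responsive ME-180 line, with 5 hr compound treatment and a FRET-based blue/green fluorescence readout.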

[3] = qHTS assay to identify small molecule agonists of the NFkB signaling pathway - cell viability counter screen (AID 1159515; calls by dose curve; further: series mostly up to about 61 µM; nearly all actives have a fitted effect of over 55% in size)
Summary of the method: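 Read by CellTiter-Glo luminescence (30 min, room temperature) in the wells also used for the beta-lactamase FRET read. ME-180 NFkB-bla cells at 2,000 per well were plated overnight, then exposed to compound for 5 hr at 37 C.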

[4] = qHTS assay to identify small molecule agonists of the endoplasmic reticulum stress response signaling pathway (AID 1159516; active means well fitted activation curve with a large enough effect in the signal ratio in the repeat runs, not every such curve was filed as active; the % refers to the signal ratio)
Summary of the method: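 Ratiometric FRET readout (405 nm excitation; 460 and 530 nm emission) of a beta-lactamase gene driven by the ER stress response element, after 2 hr substrate loading. HeLa ESRE-bla cells were seeded overnight and treated with compounds for only 5 hr at 37 C.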

[5] = qHTS assay to identify small molecule agonists of the endoplasmic reticulum stress response signaling pathway - cell viability counter screen (AID 1159517; calls by dose curve; further: series mostly up to about 61 µM; nearly all actives have a fitted effect of over 50% in size)
Summary of the method: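 Cytotoxicity of test compounds toward ESRE-bla HeLa cells was assessed after 5 hr exposure. The luminescent CellTiter-Glo signal was measured 30 min after reagent addition.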

[6] = qHTS assay to identify small molecule antagonists of the retinoid-related orphan receptor gamma (ROR-gamma) signaling pathway - cell viability counter screen (AID 1159520); further: nearly all actives have a fitted effect of over 50% in size
Summary of the method: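 Tet-on ROR gamma CHO cells (1,000/well) were plated 4 hr, given compounds in DMSO for 2 hr at 37 C, then induced with 1 uM final doxycycline for 16 hr. Viability was read as ATP by CellTiter-Glo luminescence after 30 min.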

[7] = qHTS assay to identify small molecule agonists of the AP-1 signaling pathway - cell viability counter screen (AID 1159525; calls by dose curve; further: nearly all actives have a fitted effect of over 55% in size)
Summary of the method: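 Each titration point was normalised to DMSO and tetra n-octyl ammonium bromide controls. The read was Cell Titer Glo luminescence after 30 min at RT, following 5 h compound exposure of ME-180 AP-1-bla cells at 37 °C.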

[8] = qHTS assay to identify small molecule agonists of the AP-1 signaling pathway (AID 1159526; calls by dose curve)
[9] = target: Retinoic acid receptor RXR-alpha (Homo sapiens) (UniProt P19793); assay: qHTS assay to identify small molecule agonists of the RXR signaling pathway (AID 1159527; calls by dose curve; further: nearly all actives have a fitted effect of over 35% in size)
Chain of Retinoic acid receptor RXR-alpha (Homo sapiens) (P19793 whole entry, looked up): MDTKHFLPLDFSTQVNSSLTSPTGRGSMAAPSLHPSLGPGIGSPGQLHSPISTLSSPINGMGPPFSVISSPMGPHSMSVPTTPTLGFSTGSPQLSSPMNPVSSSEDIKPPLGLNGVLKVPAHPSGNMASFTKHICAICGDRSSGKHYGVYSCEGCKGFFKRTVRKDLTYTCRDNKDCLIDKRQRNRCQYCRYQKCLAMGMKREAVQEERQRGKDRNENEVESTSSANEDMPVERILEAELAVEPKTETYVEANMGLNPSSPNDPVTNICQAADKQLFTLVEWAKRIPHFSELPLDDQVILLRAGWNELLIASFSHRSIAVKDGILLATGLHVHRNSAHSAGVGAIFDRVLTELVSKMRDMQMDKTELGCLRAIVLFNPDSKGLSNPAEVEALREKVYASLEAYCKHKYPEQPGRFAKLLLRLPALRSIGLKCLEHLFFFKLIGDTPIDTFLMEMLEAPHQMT
Summary of the method: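 Fluorescence ratio readout (460 vs 530 nm) from GeneBLAzer RXR-alpha HEK 293T cells after 16 hr compound treatment; cells seeded 5 hr beforehand in low-serum, charcoal-stripped medium.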

[10] = qHTS assay to identify small molecule antagonists of the retinoid acid receptor (RAR) signaling pathway - cell viability counter screen (AID 1159551); further: nearly all actives have a fitted effect of over 35% in size
Summary of the method: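 Cytotoxicity counter screen: ATP content quantified by CellTiter-Glo luminescence in C3RL4 cells treated 6 hr at 37 C with compound and retinol (1 uM final). Cells plated at 1,000/well and cultured overnight before dosing.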

[11] = qHTS assay to identify small molecule antagonists of the retinoic acid receptor (RAR) signaling pathway (AID 1159552; further: nearly all actives have a fitted effect of over 50% in size)
Summary of the method: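 Using a RARE-driven luciferase construct in C3RL4 cells, retinol at 1 uM final provided the agonist stimulus while compounds were co-applied. After 6 hours at 37 C, luminescence was recorded to flag inhibitors of retinol signaling.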

[12] = qHTS assay to identify small molecule agonists of the retinoic acid receptor (RAR) signaling pathway (AID 1159553)
Summary of the method: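 Luminescence was measured 30 min after luciferase reagent addition at room temperature. Before that, C3RL4 reporter cells (1,000 per well, plated overnight) were treated with compound for 6 hr at 37 C and 5% CO2.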

[13] = qHTS assay to identify small molecule agonists of the RXR signaling pathway - cell viability counter screen (AID 1159529)
Summary of the method: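 Viability read-out for the RXR-alpha agonist qHTS: luminescent CellTiter-Glo signal after 30 min at RT. HEK 293T bla reporter cells, 2% charcoal-stripped FBS, 16 hr compound incubation; tetraoctyl ammonium bromide as cytotoxic control.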

Measured: Potency

C=C(C)C(=O)OCCOP(=O)(O)O
not listed: [13]
inactive: all other assays above

FC(F)(F)c1ccccc1
not listed: [13]
inactive: all other assays above

CN1CCN(c2c(F)cc3c(=O)c(C(=O)O)cn(CCF)c3c2F)CC1
not listed: [9]
inactive: all other assays above

CCOc1ccc(NS(=O)(=O)c2ccc(N)cc2)nn1
not listed: [9]
inactive: all other assays above

COc1nc(C)nc(NC(=O)NS(=O)(=O)c2ccccc2OCCCl)n1
not listed: [9] | [13]
inactive: all other assays above

CCCCCCn1c(=O)c2c(ncn2C)n(C)c1=O
not listed: [13]
inactive: all other assays above

Oc1ccccc1F
not listed: [1] | [9]
inactive: all other assays above

COc1cc(N)c(Cl)cc1C(=O)NC1CCN(Cc2ccccc2)CC1
not listed: [9]
inactive: all other assays above

CCN(CC)C(=O)N(CC)CC
not listed: [9]
inactive: all other assays above

NCCCN1CCN(CCCN)CC1
not listed: [9]
inactive: all other assays above

COC(=O)N[C@H](C(=O)N[C@@H](Cc1ccccc1)[C@@H](O)CN(Cc1ccc(-c2ccccn2)cc1)NC(=O)[C@@H](NC(=O)OC)C(C)(C)C)C(C)(C)C
not listed: [9]
inactive: all other assays above

CN(CC1(C)CCCO1)S(=O)(=O)c1ccc(Cl)c(S(N)(=O)=O)c1 (stereo not given)
not listed: [11] | [13]
inactive: all other assays above

COC(=O)/C=C(/C)N
not listed: [11] | [13]
inactive: all other assays above

O=C(CCCl)NCc1ccccc1
not listed: [13]
inactive: all other assays above

C=O
not listed: [9] | [13]
inactive: all other assays above

C=Cc1ccccc1
not listed: [9] | [11]
inactive: all other assays above

CCN[C@H]1CN(CCCOC)S(=O)(=O)c2sc(S(N)(=O)=O)cc21
not listed: [9]
inactive: all other assays above

NC(=O)Cc1cccc(C(=O)c2ccccc2)c1N
not listed: [9]
inactive: all other assays above

Nc1cccc(S(=O)(=O)O)c1
not listed: [9]
inactive: all other assays above

CCCCCCC
not listed: [9]
inactive: all other assays above

NC(=O)NS(=O)(=O)c1ccc(Cl)cc1
not listed: [11] | [13]
inactive: all other assays above
